One may read the inhibition as the relative decrease from the control value, in per cent.

In assay [1] the target is High affinity nerve growth factor receptor (Homo sapiens) (UniProt P04629). The following applies: at 1 µM.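 Further: each value is the mean percent inhibition of TRKA.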
In assay [2] the target is BDNF/NT-3 growth factors receptor (Homo sapiens) (UniProt Q16620). The following applies: at 0.1 µM.
For assay [3] the target is unchanged. The following applies: at 1 µM.
The target of assay [4] is NT-3 growth factor receptor (Homo sapiens) (UniProt Q16288). The following applies: at 0.1 µM.
Chain of NT-3 growth factor receptor (Homo sapiens) (Q16288 32-839 limits assumed): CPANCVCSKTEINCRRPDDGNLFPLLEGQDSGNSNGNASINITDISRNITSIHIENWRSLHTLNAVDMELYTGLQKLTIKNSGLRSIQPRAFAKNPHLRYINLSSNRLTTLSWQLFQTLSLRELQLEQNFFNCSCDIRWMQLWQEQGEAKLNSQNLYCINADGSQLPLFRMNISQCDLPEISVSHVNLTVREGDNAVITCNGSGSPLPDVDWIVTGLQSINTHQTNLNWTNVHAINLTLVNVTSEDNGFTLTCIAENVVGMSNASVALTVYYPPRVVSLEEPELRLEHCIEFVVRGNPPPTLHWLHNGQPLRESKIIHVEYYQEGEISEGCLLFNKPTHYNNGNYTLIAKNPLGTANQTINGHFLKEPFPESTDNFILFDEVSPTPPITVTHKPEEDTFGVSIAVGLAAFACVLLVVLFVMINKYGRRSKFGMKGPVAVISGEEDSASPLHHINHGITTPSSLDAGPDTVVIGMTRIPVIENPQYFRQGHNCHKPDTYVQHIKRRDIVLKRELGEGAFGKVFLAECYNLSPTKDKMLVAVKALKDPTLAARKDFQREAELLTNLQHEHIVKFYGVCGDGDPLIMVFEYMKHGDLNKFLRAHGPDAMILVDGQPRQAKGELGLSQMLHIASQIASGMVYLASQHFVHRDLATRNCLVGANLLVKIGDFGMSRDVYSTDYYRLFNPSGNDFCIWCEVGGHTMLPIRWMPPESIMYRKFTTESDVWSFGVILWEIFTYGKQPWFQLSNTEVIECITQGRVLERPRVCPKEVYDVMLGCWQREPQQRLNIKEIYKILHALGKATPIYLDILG
For assay [5] the target is unchanged. The following applies: at 1 µM.
Assay [6] addresses T1, Tyrosine-protein kinase TXK (Homo sapiens) (UniProt P42681).
T1 sequence (whole entry): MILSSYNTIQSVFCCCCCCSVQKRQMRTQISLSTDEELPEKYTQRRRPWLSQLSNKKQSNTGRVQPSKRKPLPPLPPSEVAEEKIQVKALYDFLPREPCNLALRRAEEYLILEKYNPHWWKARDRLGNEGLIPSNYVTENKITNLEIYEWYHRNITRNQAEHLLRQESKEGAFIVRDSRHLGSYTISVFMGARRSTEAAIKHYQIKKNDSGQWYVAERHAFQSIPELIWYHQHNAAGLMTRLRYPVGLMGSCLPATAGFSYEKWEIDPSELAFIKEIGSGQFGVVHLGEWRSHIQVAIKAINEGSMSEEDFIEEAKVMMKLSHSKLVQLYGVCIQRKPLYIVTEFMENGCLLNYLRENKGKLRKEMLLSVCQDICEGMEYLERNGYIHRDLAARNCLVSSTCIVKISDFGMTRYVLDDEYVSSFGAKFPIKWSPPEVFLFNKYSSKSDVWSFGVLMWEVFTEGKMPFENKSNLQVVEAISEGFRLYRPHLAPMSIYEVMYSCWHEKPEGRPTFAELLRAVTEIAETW
The following applies: at 0.1 µM.

The target of assay [7] is T1, Tyrosine-protein kinase TXK (Homo sapiens). The following applies: at 1 µM.
The target in assay [8] is Non-receptor tyrosine-protein kinase TYK2 (Homo sapiens) (UniProt P29597). The following applies: at 0.1 µM.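 Further: each value is a mean of the inhibition readings.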
Chain of Non-receptor tyrosine-protein kinase TYK2 (Homo sapiens) (P29597 whole entry): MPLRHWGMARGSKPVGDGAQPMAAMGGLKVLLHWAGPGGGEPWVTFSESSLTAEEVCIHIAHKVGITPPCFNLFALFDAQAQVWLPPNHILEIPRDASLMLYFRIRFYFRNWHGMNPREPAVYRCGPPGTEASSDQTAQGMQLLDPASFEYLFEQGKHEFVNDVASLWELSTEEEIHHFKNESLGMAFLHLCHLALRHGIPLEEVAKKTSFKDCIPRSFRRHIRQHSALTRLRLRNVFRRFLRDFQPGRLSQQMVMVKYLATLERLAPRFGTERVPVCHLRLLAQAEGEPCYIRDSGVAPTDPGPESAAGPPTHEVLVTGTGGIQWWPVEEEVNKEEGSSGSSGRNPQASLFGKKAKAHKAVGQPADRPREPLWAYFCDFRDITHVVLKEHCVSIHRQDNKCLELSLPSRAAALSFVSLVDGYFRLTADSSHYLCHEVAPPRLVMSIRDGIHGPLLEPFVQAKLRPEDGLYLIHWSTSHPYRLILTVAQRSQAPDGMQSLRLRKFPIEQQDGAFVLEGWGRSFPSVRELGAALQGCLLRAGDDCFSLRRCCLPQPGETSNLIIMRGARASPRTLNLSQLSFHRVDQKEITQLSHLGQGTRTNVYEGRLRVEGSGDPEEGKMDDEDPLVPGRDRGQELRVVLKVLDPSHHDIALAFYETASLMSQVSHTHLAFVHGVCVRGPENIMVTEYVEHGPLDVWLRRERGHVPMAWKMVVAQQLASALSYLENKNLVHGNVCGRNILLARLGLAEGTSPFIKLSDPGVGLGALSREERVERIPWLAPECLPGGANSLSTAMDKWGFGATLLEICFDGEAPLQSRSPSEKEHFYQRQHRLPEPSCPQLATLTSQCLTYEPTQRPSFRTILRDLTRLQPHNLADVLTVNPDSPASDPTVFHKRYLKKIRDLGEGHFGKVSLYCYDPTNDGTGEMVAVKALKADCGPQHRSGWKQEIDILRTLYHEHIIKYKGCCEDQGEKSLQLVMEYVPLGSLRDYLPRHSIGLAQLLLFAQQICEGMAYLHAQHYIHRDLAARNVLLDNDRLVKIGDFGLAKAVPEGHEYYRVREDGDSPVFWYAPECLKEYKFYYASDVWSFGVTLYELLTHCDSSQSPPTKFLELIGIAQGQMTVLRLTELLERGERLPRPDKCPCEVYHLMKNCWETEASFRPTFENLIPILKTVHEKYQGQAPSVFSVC
Assay [9] concerns the target T2, Dual specificity protein kinase TTK (Homo sapiens) (UniProt P33981).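 Further: reported figures are mean TTK inhibition at 1 µM.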
T2 sequence (whole entry): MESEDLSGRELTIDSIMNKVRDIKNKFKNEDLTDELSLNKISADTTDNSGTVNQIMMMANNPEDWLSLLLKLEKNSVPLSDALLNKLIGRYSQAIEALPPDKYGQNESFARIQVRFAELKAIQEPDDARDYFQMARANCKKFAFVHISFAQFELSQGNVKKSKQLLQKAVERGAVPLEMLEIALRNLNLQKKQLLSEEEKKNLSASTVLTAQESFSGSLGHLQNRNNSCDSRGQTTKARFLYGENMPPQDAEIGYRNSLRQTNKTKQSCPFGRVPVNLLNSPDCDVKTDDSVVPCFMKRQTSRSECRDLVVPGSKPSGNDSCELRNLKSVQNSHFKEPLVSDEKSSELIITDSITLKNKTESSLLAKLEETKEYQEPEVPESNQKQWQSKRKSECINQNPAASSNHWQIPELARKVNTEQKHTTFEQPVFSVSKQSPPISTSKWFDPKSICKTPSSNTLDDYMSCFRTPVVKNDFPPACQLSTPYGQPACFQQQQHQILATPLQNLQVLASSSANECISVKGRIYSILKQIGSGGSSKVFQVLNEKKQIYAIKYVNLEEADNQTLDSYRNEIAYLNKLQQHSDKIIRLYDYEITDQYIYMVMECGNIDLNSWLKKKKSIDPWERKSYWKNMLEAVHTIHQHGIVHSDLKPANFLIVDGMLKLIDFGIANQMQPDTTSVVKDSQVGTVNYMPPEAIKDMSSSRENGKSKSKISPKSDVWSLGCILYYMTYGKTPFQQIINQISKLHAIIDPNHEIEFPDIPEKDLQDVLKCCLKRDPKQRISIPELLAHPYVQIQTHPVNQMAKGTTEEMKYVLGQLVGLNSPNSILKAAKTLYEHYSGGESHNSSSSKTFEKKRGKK
The following applies: at 1 µM.

Assay [10] concerns the target T3, Aurora kinase A (Homo sapiens) (UniProt O14965).
T3 sequence (whole entry): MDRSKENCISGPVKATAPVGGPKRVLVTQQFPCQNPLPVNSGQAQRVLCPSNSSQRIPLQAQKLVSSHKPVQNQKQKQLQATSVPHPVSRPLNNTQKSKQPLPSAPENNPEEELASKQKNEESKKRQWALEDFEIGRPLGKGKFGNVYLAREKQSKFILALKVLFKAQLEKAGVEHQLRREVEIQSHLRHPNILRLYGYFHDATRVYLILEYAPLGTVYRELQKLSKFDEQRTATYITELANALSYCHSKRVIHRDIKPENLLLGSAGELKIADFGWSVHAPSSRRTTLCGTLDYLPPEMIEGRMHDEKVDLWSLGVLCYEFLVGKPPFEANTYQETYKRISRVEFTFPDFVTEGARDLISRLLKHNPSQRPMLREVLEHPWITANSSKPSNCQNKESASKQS
The following applies: at 0.1 µM.

In assay [11] the target is T3, Aurora kinase A (Homo sapiens). The following applies: at 1 µM.
The target in assay [12] is Aurora kinase B (Homo sapiens) (UniProt Q96GD4). The following applies: at 0.1 µM.
Chain of Aurora kinase B (Homo sapiens) (Q96GD4 whole entry): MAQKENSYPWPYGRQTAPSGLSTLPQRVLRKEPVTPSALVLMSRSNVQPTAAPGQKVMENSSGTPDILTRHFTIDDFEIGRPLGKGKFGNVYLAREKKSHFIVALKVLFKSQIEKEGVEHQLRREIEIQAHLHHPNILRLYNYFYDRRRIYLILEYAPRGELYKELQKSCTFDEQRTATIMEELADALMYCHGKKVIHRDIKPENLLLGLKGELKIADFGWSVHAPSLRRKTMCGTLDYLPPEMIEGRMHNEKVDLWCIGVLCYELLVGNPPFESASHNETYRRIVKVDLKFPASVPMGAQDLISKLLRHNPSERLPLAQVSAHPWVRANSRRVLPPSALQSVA
The target is the same in assay [13]. The following applies: at 1 µM.
For assay [14], the target named is T4, Aurora kinase C (Homo sapiens) (UniProt Q9UQB9).
T4 sequence (whole entry): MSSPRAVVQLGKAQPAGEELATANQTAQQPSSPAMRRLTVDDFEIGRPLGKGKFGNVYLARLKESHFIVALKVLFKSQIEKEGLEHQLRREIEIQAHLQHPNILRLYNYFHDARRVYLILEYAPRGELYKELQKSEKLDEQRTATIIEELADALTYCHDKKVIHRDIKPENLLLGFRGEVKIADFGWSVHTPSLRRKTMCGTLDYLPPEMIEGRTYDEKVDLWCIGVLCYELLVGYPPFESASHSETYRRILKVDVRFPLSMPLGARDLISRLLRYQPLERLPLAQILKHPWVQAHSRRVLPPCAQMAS
The following applies: at 0.1 µM.

Assay [15] deals with T4, Aurora kinase C (Homo sapiens). The following applies: at 1 µM.
In assay [16] the target is Serine/threonine-protein kinase 10 (Homo sapiens) (UniProt O94804). The following applies: at 0.1 µM.
Chain of Serine/threonine-protein kinase 10 (Homo sapiens) (O94804 whole entry, looked up): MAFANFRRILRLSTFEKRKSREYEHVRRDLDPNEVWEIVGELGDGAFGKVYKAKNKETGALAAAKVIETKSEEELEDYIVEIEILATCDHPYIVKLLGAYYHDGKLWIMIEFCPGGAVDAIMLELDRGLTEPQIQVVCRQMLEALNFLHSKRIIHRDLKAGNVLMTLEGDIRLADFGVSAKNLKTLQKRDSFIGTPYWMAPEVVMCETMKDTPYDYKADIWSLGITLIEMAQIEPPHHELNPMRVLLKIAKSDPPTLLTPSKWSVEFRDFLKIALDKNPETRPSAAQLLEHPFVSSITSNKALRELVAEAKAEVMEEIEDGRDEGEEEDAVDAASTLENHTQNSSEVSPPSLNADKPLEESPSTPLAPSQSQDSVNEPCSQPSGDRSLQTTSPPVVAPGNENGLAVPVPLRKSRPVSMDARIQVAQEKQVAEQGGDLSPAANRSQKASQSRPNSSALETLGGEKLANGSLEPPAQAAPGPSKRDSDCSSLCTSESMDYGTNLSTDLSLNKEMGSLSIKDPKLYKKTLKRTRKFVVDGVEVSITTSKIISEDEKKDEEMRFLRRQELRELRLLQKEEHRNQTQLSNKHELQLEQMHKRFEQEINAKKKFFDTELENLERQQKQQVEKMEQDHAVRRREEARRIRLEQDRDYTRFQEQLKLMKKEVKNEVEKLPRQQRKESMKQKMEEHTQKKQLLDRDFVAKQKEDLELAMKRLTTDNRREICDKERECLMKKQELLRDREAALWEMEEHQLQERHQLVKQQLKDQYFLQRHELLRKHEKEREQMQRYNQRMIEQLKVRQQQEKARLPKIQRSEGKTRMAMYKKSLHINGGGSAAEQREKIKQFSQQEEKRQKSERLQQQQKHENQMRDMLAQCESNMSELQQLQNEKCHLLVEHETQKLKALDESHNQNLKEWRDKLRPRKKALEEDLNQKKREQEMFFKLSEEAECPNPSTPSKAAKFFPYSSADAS
For assay [17] the target is unchanged. The following applies: at 1 µM.
The target in assay [18] is T5, Mitogen-activated protein kinase kinase kinase kinase 2 (Homo sapiens) (UniProt Q12851).
T5 sequence (whole entry): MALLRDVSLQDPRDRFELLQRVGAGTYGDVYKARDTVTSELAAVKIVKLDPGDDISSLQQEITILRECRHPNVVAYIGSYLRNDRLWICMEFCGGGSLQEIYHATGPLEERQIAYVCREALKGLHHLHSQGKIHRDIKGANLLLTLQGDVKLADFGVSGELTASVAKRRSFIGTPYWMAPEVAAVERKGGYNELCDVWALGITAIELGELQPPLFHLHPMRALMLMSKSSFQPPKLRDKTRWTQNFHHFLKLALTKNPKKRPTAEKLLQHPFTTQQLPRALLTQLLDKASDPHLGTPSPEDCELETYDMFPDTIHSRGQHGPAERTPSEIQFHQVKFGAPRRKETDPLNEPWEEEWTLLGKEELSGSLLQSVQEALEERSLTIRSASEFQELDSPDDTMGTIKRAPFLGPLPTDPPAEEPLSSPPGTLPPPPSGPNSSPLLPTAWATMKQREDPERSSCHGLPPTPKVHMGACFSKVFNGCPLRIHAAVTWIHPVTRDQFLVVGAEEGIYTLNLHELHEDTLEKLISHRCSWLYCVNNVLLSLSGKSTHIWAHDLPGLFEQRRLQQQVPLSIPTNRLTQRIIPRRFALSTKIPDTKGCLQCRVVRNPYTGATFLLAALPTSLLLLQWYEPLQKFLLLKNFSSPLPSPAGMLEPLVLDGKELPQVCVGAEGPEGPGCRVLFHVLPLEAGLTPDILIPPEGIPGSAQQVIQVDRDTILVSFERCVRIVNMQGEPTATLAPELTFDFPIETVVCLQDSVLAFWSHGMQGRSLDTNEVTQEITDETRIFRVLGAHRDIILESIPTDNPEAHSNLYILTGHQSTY
The following applies: at 0.1 µM.

Assay [19] concerns the target T5, Mitogen-activated protein kinase kinase kinase kinase 2 (Homo sapiens). The following applies: at 1 µM.
For assay [20], the target named is Mitogen-activated protein kinase kinase kinase kinase 4 (Homo sapiens) (UniProt O95819). The following applies: at 0.1 µM.

Chain of BDNF/NT-3 growth factors receptor (Homo sapiens) (Q16620 32-822 limits assumed): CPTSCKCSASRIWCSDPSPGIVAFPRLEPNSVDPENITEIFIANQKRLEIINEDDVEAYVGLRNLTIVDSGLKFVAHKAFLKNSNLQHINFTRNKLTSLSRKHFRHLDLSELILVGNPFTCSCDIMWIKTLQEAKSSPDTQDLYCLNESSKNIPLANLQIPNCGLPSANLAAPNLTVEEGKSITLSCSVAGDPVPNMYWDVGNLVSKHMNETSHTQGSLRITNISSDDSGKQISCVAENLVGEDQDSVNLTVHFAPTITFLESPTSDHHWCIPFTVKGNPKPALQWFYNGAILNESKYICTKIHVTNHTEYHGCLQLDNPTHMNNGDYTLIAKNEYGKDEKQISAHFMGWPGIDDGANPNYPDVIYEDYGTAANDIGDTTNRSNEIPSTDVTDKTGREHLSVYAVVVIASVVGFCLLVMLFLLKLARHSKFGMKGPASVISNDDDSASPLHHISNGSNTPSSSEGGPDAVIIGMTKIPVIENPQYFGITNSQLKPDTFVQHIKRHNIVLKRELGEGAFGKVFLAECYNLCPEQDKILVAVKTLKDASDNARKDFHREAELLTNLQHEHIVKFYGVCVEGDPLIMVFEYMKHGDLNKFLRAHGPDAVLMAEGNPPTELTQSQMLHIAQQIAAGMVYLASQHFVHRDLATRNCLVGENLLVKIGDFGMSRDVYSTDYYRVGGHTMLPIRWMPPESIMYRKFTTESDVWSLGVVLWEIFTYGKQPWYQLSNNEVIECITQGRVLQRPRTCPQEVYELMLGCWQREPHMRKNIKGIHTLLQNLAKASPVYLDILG
Chain of High affinity nerve growth factor receptor (Homo sapiens) (P04629 33-796 limits assumed): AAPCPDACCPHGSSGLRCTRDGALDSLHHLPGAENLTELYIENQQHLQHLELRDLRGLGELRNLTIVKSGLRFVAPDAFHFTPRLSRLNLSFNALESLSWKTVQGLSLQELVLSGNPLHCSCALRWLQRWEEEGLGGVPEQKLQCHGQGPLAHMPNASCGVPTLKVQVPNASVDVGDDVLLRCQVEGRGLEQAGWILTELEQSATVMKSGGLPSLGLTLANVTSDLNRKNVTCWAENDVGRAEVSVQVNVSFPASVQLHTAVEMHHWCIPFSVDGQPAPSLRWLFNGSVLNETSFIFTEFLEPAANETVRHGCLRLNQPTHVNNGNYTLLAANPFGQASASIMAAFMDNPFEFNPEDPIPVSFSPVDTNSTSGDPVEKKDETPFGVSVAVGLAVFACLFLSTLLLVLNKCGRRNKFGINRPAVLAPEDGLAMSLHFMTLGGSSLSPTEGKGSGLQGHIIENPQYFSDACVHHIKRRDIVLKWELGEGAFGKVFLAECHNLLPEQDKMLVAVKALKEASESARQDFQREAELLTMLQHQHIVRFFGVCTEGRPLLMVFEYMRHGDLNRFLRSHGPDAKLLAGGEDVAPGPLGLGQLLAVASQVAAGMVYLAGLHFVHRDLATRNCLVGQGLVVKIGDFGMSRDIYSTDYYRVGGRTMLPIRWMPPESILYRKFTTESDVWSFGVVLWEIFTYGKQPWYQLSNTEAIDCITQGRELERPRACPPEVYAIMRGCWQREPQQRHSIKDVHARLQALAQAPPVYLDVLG

As to `C#Cc1cccc(Nc2ncnc3ccc(OCCCCNCCS(C)(=O)=O)cc23)c1`, the inhibition in assay [1] came to 1.9%; in [2], 3.91%; in assay [3], 2.28%; in assay [4], 3.6%; in [5], 4.94%; in assay [6], 5.2%. Moreover, the inhibition is 7.94% in [7]; -6.6% in [8]; 9.83% in assay [9]; -1.65% in assay [10]; -0.05% in assay [11]; -2.61% in assay [12]. Besides, the inhibition in [13] was 2.47%; in [14] it was -2.83%; in assay [15], -5.69%; in assay [16] it was 23.4%; in assay [17], 75.4%; in [18], 1.44%. In addition, the values for the inhibition in assay [19] and in assay [20] were 5.3% and 5.65%, respectively.
As to `CNC(=O)c1cncc(/C=C/c2c(C)cccc2C)c1`, the inhibition in assay [1] came out at 0.47%; in [2], 0.05%; in assay [3], 0.22%; in [4], 0.47%; in assay [5], 1.16%; in assay [6], 5.71%. Moreover, the inhibition in assay [7] is 35.6%; in [8], -0.15%; in [9], 5.33%; in [10] it was -1.77%; in assay [11] it was -0.78%; in assay [12], -3.36%. Also, the inhibition was -3.06% in [13]; -3.26% in [14]; -9.54% in assay [15]; 1.24% in [16]; 10.3% in assay [17]; 0.91% in assay [18]. In addition, the inhibition in assay [19] came to 4.59%; in assay [20], 4.81%.
For the molecule `c1ccc(-c2n[nH]cc2-c2ccnc(-c3ccc(OCCN4CCOCC4)cc3)c2)nc1`, the inhibition in [1] was -0.7%; in assay [2], 0.05%; in [3], 0.41%; in [4], 1.29%; in [5] it was 3.05%; in assay [6], 5.88%. Further, the inhibition in [7] was determined as 6.57%; in assay [8], 4.24%; in [9], 0.86%; in assay [10], 0.43%; in assay [11] it was 7.41%; in [12], 7.03%. Also, the inhibition was 11.9% in [13]; 5.43% in [14]; 18.2% in [15]; 3.53% in assay [16]; 6.24% in assay [17]; 6.4% in assay [18]. The inhibition in assay [19] amounted to 7.48%; in assay [20], 28.6%.
For the molecule `Cc1nnc(-c2ccc(C)c(-c3ccc(C(=O)NCc4ccc(Cl)cc4)cc3)c2)o1`, the inhibition is 3.12% in assay [1]; 3.47% in [2]; 1.5% in [3]; 2.79% in [4]; 1.36% in [5]; -0.45% in [6]. The inhibition in assay [7] was -1.48%; in assay [8] it was -6.26%; in [9] it was -0.17%; in assay [10], -1.43%; in assay [11], -4.05%; in assay [12], -0.69%. In addition, the inhibition in [13] is -2.09%; in assay [14], -2.03%; in assay [15] it was -9.49%; in assay [16], 2.71%; in assay [17] it was 6.75%; in assay [18], 1.46%. Moreover, the inhibition in assay [19] is 1.6%; in assay [20], 5.65%.
For the molecule `CN(c1ccc(NC(=O)Nc2c(Cl)cccc2Cl)cc1)c1ccnc(Nc2cccc(CS(C)(=O)=O)c2)n1`, the inhibition was 68.7% in assay [1]; 30.1% in assay [2]; 55.4% in [3]; 31.7% in assay [4]; 88.6% in assay [5]; 9.28% in assay [6]. For the same molecule, the inhibition in assay [7] is 21.1%; in [8], -2.98%; in assay [9], 19.4%; in assay [10], 73.9%; in [11], 97.6%; in assay [12], 76.4%. Also, the inhibition in [13] was 84.2%; in [15], 104%; in assay [16] it was 90.8%; in assay [17], 86.5%; in assay [18], 11.5%; in [19] it was 32.9%. Moreover, in assay [20], the inhibition is 34.3%.
On to `CN1CCN(CCCNc2nc3ccc(Oc4ccc(NC(=O)Nc5cc(C(F)(F)F)ccc5F)cc4)cc3[nH]2)CC1`, for which the inhibition stood at 34% in [1]; 1.65% in assay [2]; 10.6% in assay [3]; 4.05% in assay [4]; 17.4% in [5]; 1% in [6]. In addition, the inhibition in [7] is 5.01%; in [8], -2.82%; in assay [9], 20.8%; in assay [10], -1.66%; in assay [11] it was -0.34%; in assay [12], -0.75%. Also, the inhibition in assay [13] is 4.51%; in [14], -5.06%; in assay [15], 23.7%; in assay [16] it was 15.9%; in assay [17], 53%; in assay [18], 3.12%. Also, the inhibition in assay [19] came to 8.26%; in [20] it was 2.15%.
For the molecule `Cc1ccc(C(=O)NC2CCC2)cc1-c1ccc(C(=O)NCC2CC2)cc1`, the inhibition was 3.19% in assay [1]; 1.02% in assay [2]; 1.56% in assay [3]; 2.08% in assay [4]; 1.92% in assay [5]; 2.58% in [6]. Also, the inhibition in [7] was 3.4%; in assay [8], -0.8%; in assay [9], 9.27%; in [10] it was 2.11%; in assay [11], 7.83%; in [12], 0.48%. Moreover, the inhibition is 5.72% in [13]; 0.47% in assay [14]; 7.37% in [15]; 2.19% in [16]; 6.8% in assay [17]; 0.91% in assay [18]. Also, the inhibition in assay [19] turned out to be 0.04%; in assay [20], 3.19%.

The values above are taken from ChEMBL document CHEMBL1961873, “Compounds: GSK PKIS; Assays: Nanosyn kinase panel” (2012).
